The nature of assay [1]: qHTS RealTime-Glo MT Cell Viability Assay in HEK293 cells - 0 hour (AID 1224880). Further: top concentration of the series differs between compounds; nearly all actives have a fitted effect of over 45% in size. In short, it runs like this: (§1)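 Tox21 screen in HEK293 using RealTime-Glo MT chemistry, with cells and reagent co-dispensed. Luminescence proportional to viable cell number was captured at intervals during 40 h compound exposure at 37 C.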
The nature of assay [2]: A CellTox Green Cytotoxicity Assay to monitor cytotoxicity in HEK293 cells - 32 hour (AID 1224881). Further: nearly all actives have a fitted effect of over 40% in size. In a few lines: (§2)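 Seeding of HEK293 cells together with cytotoxicity dye preceded a 5 h incubation at 37 C/5% CO2. Test compounds in DMSO were then added and fluorescence monitored across 40 h.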
Assay [3] can be described thus: A CellTox Green Cytotoxicity Assay to monitor cytotoxicity in HepG2 cells - 0 hour (AID 1224882). Further: nearly all actives have a fitted effect of over 35% in size. In short, it runs like this: (§3)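 Nonlytic assay: viable cells exclude the dye, so fluorescence scales with cell death. HepG2 at 600 cells/well, compounds added after 5 h, signal read across 40 h.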
The nature of assay [4]: A CellTox Green Cytotoxicity Assay to monitor cytotoxicity in HepG2 cells - 32 hour (AID 1224883). Further: nearly all actives have a fitted effect of over 50% in size. In a few lines: as §3
A short description of assay [5]: A CellTox Green Cytotoxicity Assay to monitor cytotoxicity in HEK293 cells - 8 hour (AID 1224884). Further: nearly all actives have a fitted effect of over 35% in size. In short, it runs like this: as §2
Assay [6] is described as follows: qHTS RealTime-Glo MT Cell Viability Assay in HepG2 cells - 16 hour (AID 1224885). Further: nearly all actives have a fitted effect of over 50% in size. In a few lines:
(§4)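 Cell number in HepG2 cultures estimated from NanoLuc luminescence generated by metabolic reduction of a prosubstrate by living cells. The homogeneous, nonlytic format allowed repeated reads at 0, 8, 16, 24, 32 and 40 h of compound exposure.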
On the technique in general: Quantitative high-throughput screening tests each substance at several concentrations.

Assay [7] in a line: qHTS RealTime-Glo MT Cell Viability Assay in HEK293 cells - 24 hour (AID 1224886). Further: top concentration of the series differs between compounds; nearly all actives have a fitted effect of over 50% in size. In a few lines:
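Homogeneous bioluminescent viability format in HEK293 cells (600 cells/well). Following 5 h at 37 C/5% CO2, 23 nL compound was pintooled; the signal was measured repeatedly during 40 h incubation.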

The nature of assay [8]: qHTS RealTime-Glo MT Cell Viability Assay in HEK293 cells - 8 hour (AID 1224887). Further: top concentration of the series differs between compounds; nearly all actives have a fitted effect of over 50% in size. In a few lines: as §1
Assay [9] can be described thus: A CellTox Green Cytotoxicity Assay to monitor cytotoxicity in HEK293 cells - 16 hour (AID 1224888). Further: nearly all actives have a fitted effect of over 35% in size. In short, it runs like this:
as §2

A short description of assay [10]: qHTS RealTime-Glo MT Cell Viability Assay in HepG2 cells - 0 hour (AID 1224889). Further: nearly all actives have a fitted effect of over 50% in size. In short, it runs like this:
as §4

The nature of assay [11]: A CellTox Green Cytotoxicity Assay to monitor cytotoxicity in HepG2 cells - 8 hour (AID 1224890). Further: nearly all actives have a fitted effect of over 45% in size. In a few lines:
as §3

Assay [12] in a line: qHTS assay to identify small molecule antagonists of the estrogen receptor alpha (ER-alpha) signaling pathway using the BG1 cell line in the presence of 0.1 nM 17-beta-estradiol - cell viability counter screen (AID 1259241). Further: nearly all actives have a fitted effect of over 40% in size. In short, it runs like this:
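VM7Luc4E2 cells (endogenous full-length ER-alpha, 4xERE-luciferase), cultured 5 days in charcoal-stripped serum, exposed to compounds with 0.1 nM 17beta-estradiol (final) for 22 hr at 37C. Viability read in same wells as live-cell protease fluorescence after 30 min.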

The nature of assay [13]: qHTS assay to identify small molecule antagonists of the androgen receptor (AR) signaling pathway using the MDA cell line in the presence of 0.5 nM R1881 - cell viability counter screen (AID 1259242). Further: nearly all actives have a fitted effect of over 45% in size. In a few lines: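 R1881 at 0.5 nM final stimulated MDA-kb2 cells during 16 hr compound treatment at 37C. Cytotoxicity read: CellTiter-Fluor fluorescence after 30 min.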
Assay [14] addresses Androgen receptor (Homo sapiens) (UniProt P10275). The assay is described as follows: qHTS assay to identify small molecule antagonists of the androgen receptor (AR) signaling pathway using the MDA cell line in the presence of 0.5 nM R1881 (AID 1259243). Further: nearly all actives have a fitted effect of over 50% in size. In short, it runs like this: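 We exposed MDA-kb2 cells to compounds under 0.5 nM R1881 stimulation for 16 hr at 37C and quantified MMTV-driven luciferase by luminescence.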

Assay [15] in a line: qHTS assay to identify small molecule HDAC inhibitors (AID 1259364). Further: potency means the concentration at half of the fitted maximal effect.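 Further: wild-type HCT-116 cells with endogenous class I/II HDAC activity; nearly all actives have a fitted effect of over 45% in size.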 In a few lines: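 Relative class I and II HDAC activity is taken from the luminogenic signal in HCT-116 cells, with compound exposure 2 hr and reagent development 30 min at room temperature.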
Assay [16] can be described thus: qHTS assay to identify small molecule HDAC inhibitors - cell viability counter screen (AID 1259365). In a few lines:
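Wild-type HCT-116 cells, 1,500/well, cultured overnight, then compound-treated 2 h at 37 C. Viability measured as ATP luminescence with CellTiter-Glo after 30 min at room temperature.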

Assay [17] can be described thus: qHTS assay to identify small molecule agonists of the sonic hedgehog signaling (Shh) pathway - cell viability counter screen (AID 1259366). Further: nearly all actives have a fitted effect of over 50% in size. In a few lines:
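NIH/3T3-derived Gli1-Luc reporter cells, 2,000 per well, received compound after 4 h and were treated about 23 h at 37C. Viability measured in the same wells by CellTiter-Fluor fluorescence after 1 h.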

Assay [18] can be described thus: qHTS assay to identify small molecule antagonists of the sonic hedgehog signaling (Shh) pathway - cell viability counter screen (AID 1259367). Further: nearly all actives have a fitted effect of over 55% in size. In a few lines: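 Seed 3T3 Gli1-Luc cells at 2,000 per well; incubate 4 hr; add compound in DMSO, then conditioned medium; incubate at 37C with 5% CO2; add CellTiter-Fluor after 23 hr; read fluorescence 1 hr later.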
In assay [19] the target is Estrogen receptor (Homo sapiens) (UniProt P03372). The assay is described as follows: qHTS assay to identify small molecule antagonists of the estrogen receptor alpha (ER-alpha) signaling pathway using the BG1 cell line in the presence of 0.1 nM 17-beta-estradiol (AID 1259244). Further: nearly all actives have a fitted effect of over 50% in size. In short, it runs like this: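 VM7Luc4E2; 4xERE-luciferase; 0.1 nM E2 final; 22 h co-incubation, 37C; ONE-Glo luminescence after 30 min at room temperature.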

A short description of assay [20]: qHTS assay to identify small molecule phospholipidosis (PLD) inducers (AID 1259344; active means well fitted curve in the direction sought with a large enough effect; an effect the other way counts as inactive or inconclusive). In short, it runs like this:
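Quantitative HTS in HepG2: compound plus LipidTOX Red dye for 24 h, paraformaldehyde fixation with Hoechst 33342, widefield high-content imaging; amiodarone as positive and DMSO as negative control.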

Unmarked numbers belong to inactive results. Results filed as inconclusive are left out. Active and inactive are the calls of the source. Unless noted, the call rests on the fitted dose curve; in most records, active means well fitted curve in the direction sought with a large enough effect in the repeat runs; inconclusive means weak or mixed curves; inactive means no such curve, though single readings can be large; an effect the other way counts as inactive or inconclusive.

Androgen receptor (Homo sapiens), sequence (P10275 whole entry, looked up): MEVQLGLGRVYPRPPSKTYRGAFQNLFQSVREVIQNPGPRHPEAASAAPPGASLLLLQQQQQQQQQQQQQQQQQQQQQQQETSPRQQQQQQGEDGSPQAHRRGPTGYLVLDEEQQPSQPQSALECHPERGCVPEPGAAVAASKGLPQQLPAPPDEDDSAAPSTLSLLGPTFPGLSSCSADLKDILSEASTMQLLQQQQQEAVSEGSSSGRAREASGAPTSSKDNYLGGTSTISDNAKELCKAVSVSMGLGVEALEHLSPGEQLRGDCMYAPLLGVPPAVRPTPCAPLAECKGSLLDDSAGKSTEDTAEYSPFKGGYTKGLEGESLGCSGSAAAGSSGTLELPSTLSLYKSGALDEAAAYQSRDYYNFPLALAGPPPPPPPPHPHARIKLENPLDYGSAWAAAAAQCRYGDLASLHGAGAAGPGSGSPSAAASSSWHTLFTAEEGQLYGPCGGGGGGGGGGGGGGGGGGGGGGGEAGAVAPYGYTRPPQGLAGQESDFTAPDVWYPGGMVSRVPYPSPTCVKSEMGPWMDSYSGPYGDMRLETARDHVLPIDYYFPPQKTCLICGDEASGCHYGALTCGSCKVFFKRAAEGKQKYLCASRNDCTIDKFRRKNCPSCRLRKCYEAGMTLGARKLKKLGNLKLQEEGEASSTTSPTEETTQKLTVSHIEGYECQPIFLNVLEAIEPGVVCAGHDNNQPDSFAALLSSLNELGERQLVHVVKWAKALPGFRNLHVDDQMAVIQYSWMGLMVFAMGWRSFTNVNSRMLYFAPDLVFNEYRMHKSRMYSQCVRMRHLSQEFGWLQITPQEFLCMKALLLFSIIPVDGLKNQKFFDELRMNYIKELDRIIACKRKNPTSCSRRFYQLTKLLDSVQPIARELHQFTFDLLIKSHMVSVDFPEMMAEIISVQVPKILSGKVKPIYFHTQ
Estrogen receptor (Homo sapiens), sequence (P03372 whole entry, looked up): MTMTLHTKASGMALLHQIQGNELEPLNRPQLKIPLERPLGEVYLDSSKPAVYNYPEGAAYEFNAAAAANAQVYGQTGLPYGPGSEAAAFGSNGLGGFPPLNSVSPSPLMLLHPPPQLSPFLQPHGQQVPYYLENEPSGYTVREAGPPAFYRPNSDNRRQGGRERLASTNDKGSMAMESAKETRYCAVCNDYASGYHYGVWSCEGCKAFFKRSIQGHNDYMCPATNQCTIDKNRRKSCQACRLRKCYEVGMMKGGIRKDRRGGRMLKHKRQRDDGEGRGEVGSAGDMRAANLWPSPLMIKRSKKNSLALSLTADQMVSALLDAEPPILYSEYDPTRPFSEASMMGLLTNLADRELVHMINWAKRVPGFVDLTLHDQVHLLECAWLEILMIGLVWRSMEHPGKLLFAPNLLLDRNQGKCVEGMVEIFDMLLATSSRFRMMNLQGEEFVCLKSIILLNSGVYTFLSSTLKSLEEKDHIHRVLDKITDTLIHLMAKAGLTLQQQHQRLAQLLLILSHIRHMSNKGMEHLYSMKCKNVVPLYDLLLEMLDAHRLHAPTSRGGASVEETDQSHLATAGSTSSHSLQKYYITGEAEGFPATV

Take `NCCOCCOCCN`: the Potency entry in assay [1], in assay [2], in assay [3], in assay [4], in [5] and in assay [7] was “inactive” each time. The Potency entry in assay [8], in assay [9], in assay [10], in assay [11], in assay [12] and in [13] was “inactive” in each case. Also, the Potency entry in assay [14], in assay [15], in assay [17] and in assay [18] was “inactive” each time. Besides, the call in [6] and in assay [16] was inactive.
Regarding `O=C(O)c1cccc(C(=O)O)c1C(=O)O`, the Potency result in assay [1], in [2], in [3], in assay [4], in assay [5] and in assay [7] was “inactive” throughout. The Potency entry in assay [8], in assay [9], in assay [10], in assay [11], in assay [12] and in [13] was “inactive” throughout. The Potency result in [14], in assay [19], in assay [15], in [17] and in [18] was “inactive” throughout. In addition, the outcome in assay [6] and in assay [16] was inactive.
Take `CC(C)(C(=O)O)c1ccc(C(O)CCCN2CCC(C(O)(c3ccccc3)c3ccccc3)CC2)cc1` (stereo unspecified): the Potency entry in [1], in [2], in assay [3], in [4], in assay [5] and in [7] was “inactive” in each case. Also, the Potency entry in assay [8], in [9], in assay [10], in [11], in assay [12] and in assay [13] was “inactive” in each case. For the same compound, the Potency result in assay [19], in assay [20], in assay [15] and in assay [18] was “inactive” in each case. The result in [6] and in [16] was inactive.
Take `CCOc1ccc(NC(C)=O)cc1N`: the Potency entry in [1], in [2], in assay [3], in assay [4], in assay [5] and in [7] was “inactive” each time. Besides, the Potency entry in [8], in [9], in assay [10], in assay [11], in [12] and in [13] was “inactive” each time. Besides, the Potency result in assay [14], in [19], in [15] and in [17] was “inactive” throughout. In addition, the compound was called inactive in assay [6] and in [16].
Regarding `C[C@H](N)C(=O)N[C@@H](C)C(=O)NC1[C@H]2CN(c3nc4c(cc3F)c(=O)c(C(=O)O)cn4-c3ccc(F)cc3F)C[C@@H]12` (stereo partly specified), the Potency entry in assay [1], in assay [2], in [3], in assay [4], in [5] and in assay [7] was “inactive” each time. For the same compound, the Potency result in assay [8], in assay [9], in assay [10], in assay [11], in assay [12] and in assay [13] was “inactive” in each case. Besides, the Potency result in assay [14], in [15], in assay [17] and in assay [18] was “inactive” in each case. Moreover, the compound was classed as inactive in assay [6] and in assay [16].
Take `CCC(C(=O)O)c1ccc(N2Cc3ccccc3C2=O)cc1` (stereo unspecified): the Potency result in assay [1], in [2], in assay [3], in assay [4], in [5] and in [7] was “inactive” each time. Besides, the Potency entry in assay [8], in assay [9], in assay [10], in [11], in assay [12] and in assay [13] was “inactive” each time. For the same compound, the Potency result in assay [14], in assay [19], in assay [17] and in assay [18] was “inactive” each time. Further, the outcome in assay [6] and in [16] was inactive. The Potency in assay [15] is 2660 nM (active).
`CC(C)C/C=C(\C=O)c1ccccc1`: the Potency result in [1], in assay [2], in assay [3], in [4], in [5] and in assay [7] was “inactive” each time. Further, the Potency result in assay [8], in assay [9], in assay [10], in [11], in assay [12] and in assay [13] was “inactive” throughout. In addition, the Potency entry in [19] and in assay [15] was “inactive” each time. The outcome in assay [6] and in assay [16] was inactive.

Source of the values: PubChem BioAssay (Tox21).
